Most compounds without a hit are left out; they make up all but 4% or so of the library.
NLRP3 yeast inh: blocks the NALP3 inflammasome reconstituted in yeast. 0.39% of 330,000 active. AID 2825. Yeast reconstituted NLRP3/ASC/caspase-1, beta-gal luminescence, 24 h. inhibition, % at 10 µM;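 active means inhibition of 50% or more; inactive means inhibition below 50%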;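 further: plate controls were induced DMSO wells for no effect and uninduced yeast grown without galactose for full effect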
tim23-1 inh: tim23-1 yeast growth inhibition. S. cerevisiae tim23-1 growth, BacTiter-Glo luminescence, 24 h. inhibition, % at 20 µM. 1.3% of 330,000 active;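 active means growth inhibition of the mutant yeast at or above 50%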;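 further: temperature-sensitive mutant grown at 25 °C; plate controls were DMSO-treated mutant yeast for no effect and medium wells lacking yeast for full effect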
NALP1 yeast inh: NALP1 inhibition | S. cerevisiae NALP1/ASC/caspase-1 growth, X-gal OD620, 72 h | inhibition, % at 10 µM | 0.61% of 280,000 active; in the data active means inhibition mostly above about 24%, no sharp cut-off; inactive means mostly below about 32%
tim10-1 inh: tim10-1 yeast growth inhibition | AID 463190 | S. cerevisiae tim10-1 ts strain growth, BacTiter-Glo, 24 h | inhibition, % at 20 µM | 2.2% of 330,000 active;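 active means inhibition of at least 40%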;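 further: mutant grown at 25 °C; 0% = DMSO wells with yeast and 100% = wells holding no yeast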
TIM10 inh: inhibits growth of TIM10 yeast strain; S. cerevisiae TIM10 strain growth, BacTiter-Glo luminescence, 24 h; inhibition, % at 10 µM; 1.4% of 330,000 active;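 active means inhibition of 40% or more at the single tested concentration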;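 further: wild-type TIM10 isogenic control strain grown at permissive 25 °C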
tim23-1 confirm: tim23-1 yeast growth inhibition, confirmed; shares compounds with tim23-1 inh; S. cerevisiae tim23-1 growth, BacTiter-Glo luminescence, 24 h; inhibition, % at 20 µM; 83% of 4,400 active;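 active means inhibition above about 39% in either of two replicate wells at 20 µM, limit read from the data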;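 further: temperature-sensitive tim23-1 mutant grown at 25 °C; 0% = DMSO wells with yeast and 100% = medium wells without yeast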
The depositor's hits bear a star; nt = no result shown.

SMILES	NLRP3 yeast inh	tim23-1 inh	NALP1 yeast inh	tim10-1 inh	TIM10 inh	tim23-1 confirm
Oc1ccc2ccccc2c1C=NCc1ccccc1	16	65*	14	4	8	60*
CCC(=O)NC(C)c1cc(Cl)c2cccnc2c1O (stereo not drawn)	18	55*	nt	31	9	58*
O=C(O)COc1ccc(C(NC(=O)c2c(F)cccc2F)NC(=O)c2c(F)cccc2F)cc1	21	9	-3	24	-8	nt
O=C(Nc1ccc(C(=O)N2CCN(c3ccccc3F)CC2)cc1)C1=CSCCO1	20	53*	18	39	29	42*
O=C(COC(=O)c1ccc(O)cc1O)c1ccc(Cl)cc1	29	63*	nt	-14	-24	43*
O=C(O/N=C(\c1ccccc1)c1ccncc1)c1ccccc1Cl	25	52*	6	11	26	53*
O=C(COc1c(Cl)cccc1Cl)Nc1ccccc1N1CCCC1	28	34	8	11	6	nt
COc1cc(NC(=O)CN2C(=O)C(=O)N(CC(C)C)C2=O)cc(OC)c1	8	-9	nt	-18	-9	nt
C/C(=N\NC(=O)CSc1ncccn1)c1ccc2c(c1)OCCO2	16	53*	20	-1	-15	15
N#Cc1c(NC(=O)c2ccc([N+](=O)[O-])o2)sc2c1CCC2	14	58*	16	37	38	69*
Cc1ccc2nc(-c3ccc(NC(=S)NC4CC(C)(C)NC(C)(C)C4)cc3)sc2c1	24	70*	4	25	29	67*
O=C(c1ccc(F)cc1)N1CCCC(C(=O)N2CCc3ccccc3C2)C1 (stereo not drawn)	12	8	6	13	-16	nt
N#CC1=C(N)Oc2n[nH]c(-c3cccs3)c2C1c1ccncc1 (stereo not drawn)	0	13	13	5	-2	nt
CN(C)/C=C/C1=C([N+](=O)[O-])C(c2cccc([N+](=O)[O-])c2)NC(=O)N1 (stereo not drawn)	7	18	nt	3	22	nt
Cc1cn(C2CC(OC(=O)C(C)C)C(CO)O2)c(=O)[nH]c1=O (stereo not drawn)	6	-15	nt	-17	-1	nt
Cc1cccn2c(=O)c(/C=C(\C#N)S(=O)(=O)c3ccccc3)c(Oc3ccc(Cl)cc3)nc12	24	50*	22	0	20	36
CCOc1ccccc1C(=O)Oc1ccc2ccc(=O)oc2c1	5	68*	-4	5	32	47*
NS(=O)(=O)c1ccc(CCNC(=O)COC(=O)Cc2c(F)cccc2Cl)cc1	15	7	1	4	-6	nt
CC(C)NC(=S)N/N=C/c1c[nH]c2ccccc12	22	56*	13	36	32	40*
CCCn1c(SCC(=O)Nc2cc(Cl)ccc2OC)nc(O)cc1=O	14	-13	nt	-12	2	nt
CN(C)c1ccc(/C=C/C(=O)c2ccccc2O)cc1	39	17	16	21	39	nt
COc1ccc(N2C(=O)CSC23C(=O)N2c4c(cccc43)C(C)=CC2(C)C)cc1 (stereo not drawn)	9	34	11	29	38	nt
COC(=O)[C@@]1(C)[C@H]2C(=O)N(Cc3ccccc3)C(=O)[C@H]2[C@H]2CN=C(SCc3ccc(Cl)cc3)N21	nt	51*	nt	24	18	30
CCOC(=O)Cc1cc(-c2ccc(OC)cc2)nc2ccc3ccccc3c12	15	6	18	14	9	nt
O=C(CSc1nnc(NC(=O)c2ccco2)s1)Nc1ccccc1	12	3	6	-24	-4	nt
SMILES	NLRP3 yeast inh	tim23-1 inh	NALP1 yeast inh	tim10-1 inh	TIM10 inh	tim23-1 confirm
Nc1nonc1-n1nnc(C(=O)N/N=C/c2ccc(OCc3cccc(Cl)c3)cc2)c1CN1CCCCC1	20	5	13	6	-4	nt
O=C(COc1ccc(Cl)cc1)NN=C1CCCCCCC1	12	7	15	2	-6	nt
O=c1cc(O)nc(SCc2ccccc2)n1-c1ccc(Cl)cc1	14	27	2	14	18	nt
COC(=O)c1c(NC(=O)c2ccccc2F)sc(C(=O)N2CCOCC2)c1C	15	-1	-6	-10	-31	nt
Cc1cccn2c(=O)c(C=O)c(N3CCCCC3)nc12	13	35	-6	21	-4	nt
COc1cc(/C=C/[N+](=O)[O-])ccc1OC(=O)c1cc2ccccc2oc1=O	38	80*	-13	21	25	73*
CCN1CCN(c2cc(-c3ccccc3)nc3cc(-c4cccc(F)c4)nn23)CC1	45	53*	31	26	25	33
CS(=O)(=O)c1ccc2nc(NC(=O)c3ccco3)sc2c1	13	54*	18	31	29	52*
COc1ccc(-c2cn3c(C)c(C(=O)N4CCCc5ccccc54)sc3n2)cc1	32	53*	nt	20	0	59*
CCCCC(=O)NC(c1ccc(N(C)C)cc1)c1ccc2cccnc2c1O (stereo not drawn)	13	54*	-3	-7	-54	53*
Cc1[nH]c2c(Br)cccc2c1[C@H]1[C@@H](CC#N)C1(C)C	40	51*	36	34	33	46*
O=C(O)CCC(=O)NNC(=O)c1ccc(Br)cc1	15	8	21	-2	-11	nt
C=CCn1c(-c2cc(-c3ccc(C)cc3)nc3ccccc23)n[nH]c1=S	19	60*	-3	33	40	53*
COC(=O)/C=C1\C(=O)N(c2nc3ccc(OC)cc3s2)C(=S)N1c1ccc(F)cc1	-4	16	24	24	9	nt
CCOc1ccc(N=C(C)C2=C(O)c3ccccc3C2=O)cc1	39	60*	nt	8	17	58*
C[C@@H]1C(c2ccccc2)=NN(c2ccccc2)[C@H]1C(=O)N1CCOC1=O	nt	54*	nt	32	11	33
COc1ccc(OC)c(NC(=O)c2nc(S(=O)(=O)Cc3ccccc3)ncc2Cl)c1	-6	73*	-8	11	34	-43
Cc1ccc2sc(N(CCCN(C)C)C(=O)c3ccc(Br)s3)nc2c1C	27	-18	4	11	29	nt
O=C(Oc1ccc2c3c(c(=O)oc2c1)CCCC3)c1cccs1	24	13	29	-2	21	nt
N#C/C(=C\c1ccc(OC(F)F)cc1)C(=O)N1CCCCC1	10	62*	nt	33	25	44*
CC(=O)n1cc([C@H]2C=C(C(=O)NCc3ccccc3)O[C@@H](OCCCCO)C2)c2ccccc21	4	16	-4	13	16	nt
COc1ccc(S(N)(=O)=O)cc1C(=O)OCC(=O)N1c2ccccc2NC(=O)C1(C)C	16	94*	nt	-14	-3	13
CCOC(=O)c1cccc(OC(=O)CCNC(=O)c2ccc(Cl)cc2)c1	20	57*	nt	-12	21	51*
CCOC(=O)c1c(NC(=O)C(C)Sc2nnc(C)c(=O)[nH]2)sc2c1CCCC2 (stereo not drawn)	11	22	14	15	1	nt

Screening results deposited in PubChem BioAssay by Sanford-Burnham Center for Chemical Genomics.
